Assay outcomes from PubChem.
Rows were chosen to be rich in hits. Some 2.1% of all compounds tested hit in one or more screens of this group.
TDP43 rescue: rescues yeast growth from TDP-43 toxicity. AID 652104. TDP-43 expressing yeast growth rescue, BacTiter-Glo, 24 h. actives 1.8% (n = 410,000). Potency, µM (doses to about 46.1 µM), for inactives: at the highest dose growth rescue (activation), actives largely listed as activators; also: % of control where 0% means no effect; nearly all actives have a fitted effect of over 50% in size
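In this qHTS, compounds that restore growth of yeast expressing TDP-43 appear as activators. Cells (OD600=0.02, galactose medium, raffinose-pregrown) are incubated with compound 24 hr at 30 deg C and growth is quantified by BacTiter-Glo.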
Abeta rescue: restores growth of yeast expressing A-beta42 peptide | yeast expressing A-beta42, growth rescue, OD600, 48 h; response scale: 0% DMSO, 100% iron-clioquinol control | Potency, µM (titrated, usually from 46.1 µM), most hits filed as activators | actives 0.063% (n = 410,000) | AID 1347071; also: nearly all actives have a fitted effect of over 55% in size
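Growth rescue measured by 600 nm absorbance after 48 h yeast culture at 30 C with compound. Values normalized between DMSO and an equimolar ferric chloride plus clioquinol control.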
aSyn yeast inh: rescues yeast growth from alpha-synuclein toxicity; actives 0.14% (n = 370,000); Yeast expressing alpha-synuclein, growth rescue, BacTiter-Glo, 24 h; Potency, µM (doses to about 46.1 µM), for the others: top-dose growth rescue (activation), actives largely listed as activators; AID 652106; also: % of control where 0% means no effect; nearly all actives have a fitted effect of over 65% in size
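Galactose-induced alpha-syn yeast (OD600=0.02, raffinose-pregrown) + pinned cpd, 24 hr, 30 deg C; growth by BacTiter-Glo luminescence. Growth restoration scores as activation.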
FUS suppressor: FUS proteinopathy suppression in yeast; S. cerevisiae FUS-expressing, growth rescue, OD600, 24 h; Potency, µM (top dose mostly 76.6 µM), hits mostly activators; actives 0.24% (n = 390,000); AID 1347120;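 also: plate controls were DMSO vehicle for no effect and reference control for full effect; nearly all actives have a fitted effect of over 55% in size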
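Yeast expressing FUS under galactose induction, OD 0.005 in 2% galactose medium; compounds in a dilution series, 24 h at 30C. Growth rescue by absorbance at 600 nm; CP55940 positive control, DMSO negative.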
* = called active by the depositor; i = inactive; ? = inconclusive; / = not tested or not shown; [ ] = dose if it differs, or a comment. Calls follow the shape of the dose curve; as a rule, active = well fitted curve in the direction sought with a large enough effect; inconclusive = small, poorly fitted or top-dose-only effect, or another doubt; inactive = no such curve, though single readings can be large; an effect the other way counts as inactive or inconclusive. Potency is read from the fitted curve at half-maximal effect.

SMILES | TDP43 rescue | Abeta rescue | aSyn yeast inh | FUS suppressor
CCCNC(=O)c1ccc(COc2ccc(C)cc2)o1 | 15% | i | -5% | i
Cc1ccc2nc(-c3ccc(C#N)cc3)c(Cc3cccc(Cl)c3)n2c1 | 35µM* | i | ? | i
Nn1c(SCC(=O)Nc2nccs2)nnc1C1CC1 | 13% | i | 3% | i
CN(c1ccccc1C(=O)Nc1cccc([N+](=O)[O-])c1)S(C)(=O)=O | 10% | i | 0% | i
COc1ccc(OC)c(CCNC(=O)c2nn(C)c3c2CSc2ccccc2-3)c1 | 22µM* | i | / | i
Cc1ccccc1OCC(=O)Nc1ccc2[nH]ncc2c1 | 13µM* | i | 9% | i
Cc1ccc(NC(=O)CC2C(=O)OCC3CCCCN32)cc1Cl (configuration not stated) | 4% | i | -8% | i
COc1ccc(-c2cc(-c3ccccc3)nc(-c3ccc4c(c3)NC(=O)CO4)c2)cc1 | 13µM* | i | / | i
COc1cccc(NC(=O)CN(c2ccc3c(c2)OCO3)S(C)(=O)=O)c1 | -14% | i | 1% | i
CC(C)(C)NC(=O)C(c1ccnc2ccccc12)n1c(=O)c(-c2cc3ccccc3[nH]2)nc2ccccc21 (configuration not stated) | 14% | i | ? | ?
CCOc1ccccc1NC(=O)c1cnccn1 | 11µM* | i | -9% | i
O=C(COc1cc(F)ccc1[N+](=O)[O-])NCCCc1ccccc1 | 13µM* | i | 13% | i
O=[N+]([O-])c1cccc(-c2nc(NCc3ccccc3)c3ccccc3n2)c1 | 9% | i | -2% | /
O=C(NC(=S)N1CCN(c2nc(-c3ccccc3)cs2)CC1)c1cncc(Br)c1 | 16µM* | ? | ? | i
Cc1ccc(C(=O)NC2CCSC2=O)cc1 (configuration not stated) | -20% | i | -4% | i
COC(=O)CSC1=NS(=O)(=O)c2ccccc21 | ? | i | ? | /
COc1ccc(CNC(=O)c2ccc(-c3nc(CS(=O)c4ccc(C)cc4)c(C)o3)cc2)cc1 (configuration not stated) | -27% | i | / | 25µM*
Cc1cc(C(F)(F)F)c(C#N)c(Sc2ccccc2)n1 | -11% | i | 0% | i
Cc1ccc(NS(=O)(=O)c2c(C)ccc3nsnc23)c([N+](=O)[O-])c1 | 22µM* | i | 0% | i
COc1cc(NC(=S)NCCN2CCOCC2)cc(OC)c1OC | -13% | 25µM* | -9% | i
Cc1cc(C)nc(NS(=O)(=O)c2ccc(NC(=S)NC(=O)C(C)(C)C)cc2)n1 | -10% | i | -6% | i
COC(=O)c1c(NC(=O)c2c(OC)cccc2OC)sc2c1C(C(=O)OC)CC2 (configuration not stated) | 13% | i | 0% | i
CCN1C(=O)[C@H]2[C@@H](c3ccc(-c4ccc(C(C)=O)cc4)c(OC)c3)N3CCCC[C@@]3(C(=O)OC)[C@H]2C1=O | 14µM* | i | ? | ?
O=C(COC(=O)c1ccc(OC(F)F)cc1)NC(=O)NC1CCCC1 | 19% | ? | 7% | i
COc1ccc(OC)c(-c2cc(C(=O)N3CCOCC3)no2)c1 | 16% | i | 1% | i
SMILES | TDP43 rescue | Abeta rescue | aSyn yeast inh | FUS suppressor
COc1ccc2oc(=O)c(C(=O)NCc3cccnc3)cc2c1 | -10% | i | -13% | i
C(=NN=C1c2ccccc2-c2ccccc21)c1c[nH]c2ccccc12 | 13µM* | i | 21% | /
CCc1sc(C(=O)Nc2ccc(NC(C)=O)cc2)cc1C | 0% | i | 0% | i
COc1ccc(-c2coc3c(C(=O)Nc4ccc(OC)nc4)cccc23)c(C)c1 | 35µM* | i | -17% | i
COc1cccc(CNc2ccc([N+](=O)[O-])cc2C)c1 | 16µM* | i | 6% | i
CCc1c(O)nc(SCC(=O)c2ccccc2)n(-c2ccccc2)c1=O | 3% | i | -5% | i
Cc1ccc(S(=O)(=O)Nc2ccccc2C(=O)N2CCCC2)cc1 | -8% | i | 6% | /
O=[N+]([O-])c1ccc(-c2c(-c3ccccc3)ncc3ccc(F)cc23)cc1 | 18µM* | i | -24% | i
O=C(COC(=O)c1cccnc1Cl)c1cccc(Cl)c1 | 11µM* | i | / | i
Fc1cccc(-n2ncc3c2ncn2nc(COc4ccc(Cl)cc4)nc32)c1 | 6% | i | / | i
CSc1ccc(S(=O)(=O)Nc2ccc3c4c(cccc24)CC3)cc1 | 14% | i | 13µM* | i
CC(=O)C1=CCC(c2ccc(Cl)cc2)N(S(=O)(=O)c2ccccc2)C1 (configuration not stated) | 14µM* | i | ? | i
N#Cc1c(-c2cccc(Cl)c2)[nH]c(=S)[nH]c1=O | 17% | i | 5% | i
Cc1ccc(C)c(SCc2noc(C(=O)NCC3CCCO3)c2C(=O)O)c1 (configuration not stated) | 9% | i | -7% | i
CC(=O)Nc1ccc(-c2ccnc3c2CC(C)(C(=O)NCc2ccncc2)O3)cc1 (configuration not stated) | 12% | i | -1% | i
CCn1nc(C)c2c(-c3ccccc3)cc(=O)n(C(C)C(=O)NCCc3ccc(OC)c(OC)c3)c21 (configuration not stated) | 16µM* | i | / | i
O=C(COc1ccccc1Cl)NC(=S)N1CCc2ccccc21 | 18µM* | ? | -20% | i
CC(C)(C)NC(=S)N1CCC(C(=O)c2ccc(F)cc2)CC1 | 20% | i | 5% | i
O=C(Nc1cccc(NC(=O)c2ccccc2Cl)c1)c1cccs1 | 22µM* | i | -17% | i
O=[N+]([O-])c1ccc(S(=O)(=O)NCC2CC3CCC2C3)cc1 (configuration not stated) | 22% | i | 0% | i
CN(CC(=O)Nc1ccccc1Br)C(=O)CCSc1ccc(F)cc1 | 14µM* | i | 12% | i
CCOc1cc(C(=O)N2CCC(CC3CC(c4ccccc4)=NO3)(C(=O)NCc3ccc(OC)cc3)CC2)cc(OCC)c1OCC (configuration not stated) | 2% | i | 0% | 18µM*
CCN(CC)S(=O)(=O)c1cc(NC(=O)C(C)N2CCN(c3ccccn3)CC2)ccc1C (configuration not stated) | / | i | -3% | i
COc1ccc(Nc2cc(C(=O)NCCCN(C)C3CCCCC3)c3ccccc3n2)c(OC)c1 | 3% | i | / | i
O=C1Cc2ccccc2N1c1ccccc1 | ? | i | 5% | i
Cc1ccc(-n2ncc3c(Nc4cccc(C)c4C)ncnc32)cc1 | 6% | i | / | i
COc1ccc(C=Nc2cccc3c(=O)[nH][nH]c(=O)c23)c2ccccc12 | -28% | i | -2% | i
O=C(N/N=C/C=C/c1ccc([N+](=O)[O-])cc1)C1COc2ccccc2O1 (configuration not stated) | 0% | i | 12% | i
